Laboratory results: PubChem BioAssay (NCATS)
Records with an inconclusive call do not appear. Where a call stands in place of a potency, no number is given. The source made the active and inactive calls. Unless noted, the call rests on the fitted dose curve; in most records, active means well fitted curve in the direction sought with a large enough effect; inconclusive means small, poorly fitted or top-dose-only effect, or another doubt; inactive means no such curve, though single readings can be large; an effect the other way counts as inactive or inconclusive.

Key:
[1] = P-glycoprotein substrates identified in KB-3-1 adenocarcinoma cell line, qHTS therapeutic library screen (AID 1346986); conditions: KB-3-1 parental cells viability, CellTiter-Glo, 72 h; at 44.5 µM (top of the series); further: nearly all actives have a fitted effect of over 60% in size
Method in brief: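 Using luminescence to quantify ATP, parental and P-gp-overexpressing KB cells were compared after 72 h compound titration. KB-8-5-11 was also run with the P-gp inhibitor tariquidar.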

[2] = P-glycoprotein substrates identified in KB-8-5-11 adenocarcinoma cell line, qHTS therapeutic library screen (AID 1346987); conditions: KB-8-5-11 (P-gp overexpressing) viability, CellTiter-Glo, 72 h; series mostly up to 44.5 µM; further: nearly all actives have a fitted effect of over 65% in size; further: potency means the concentration at half of the fitted maximal effect
Method in brief: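 In this qHTS, P-gp-rich KB-8-5-11 cells received library compounds across a concentration range. Viability was quantified by luminescence after 72 h at 37 degree C.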

[3] = Identifying Small Molecule Inhibitors of Pancreatic Cancer Stem Cells (SN12C, Adherent) (AID 1259358); conditions: viability/growth inhibition; series mostly up to 46.1 µM;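 further: cell survival measured after 48 h of compound exposure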; further: potency means the concentration at half of the fitted maximal effect
Method in brief: (§1)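 After a 4 h attachment period, compounds were pinned into wells and cultures held 48 h under standard incubator conditions. Viability was then measured as CellTiter-Glo luminescence following 10 min at room temperature.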

[4] = Identifying Small Molecule Inhibitors of Pancreatic Cancer Stem Cells (SN12C, Spheroid) (AID 1259360); conditions: Potency: SN12C spheroid viability; series mostly up to 46.1 µM; further: potency means the concentration at half of the fitted maximal effect
Method in brief: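 Viability is scored by CellTiter-Glo luminescence 48 h after dosing, expressed as percent activity against vehicle and no-cell references. Spheroid formats rely on cells cultured 14 days in stem cell media beforehand.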

[5] = Identifying Small Molecule Inhibitors of Pancreatic Cancer Stem Cells (A278, Adherent) (AID 1259361); conditions: series mostly up to 46.1 µM;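 further: viability read after 48 h compound exposure; nearly all actives have a fitted effect of over 35% in size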
Method in brief: as §1

[6] = Identifying Small Molecule Inhibitors of Pancreatic Cancer Stem Cells (Panc1, Adherent) (AID 1259362); conditions: viability; further: potency means the concentration at half of the fitted maximal effect
Method in brief: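 Adherent (2D) versus sphere (3D) formats; spheres generated 14 d in SCM beforehand. Compound transferred by pin tool after 4 h, 48 h incubation, CellTiter-Glo endpoint.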

[7] = Natriuretic polypeptide receptor (hNpr1) antagonism - Pilot counterscreen GloSensor control cell line (AID 1347045; calls by dose curve); conditions: HEK293 cGMP GloSensor cells, SNP-stimulated luminescence, 20 min; series mostly up to 38.3 µM
Method in brief: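 HEK293 cGMP-sensor cells; 2% GloSensor reagent 2 h RT; LOPAC compounds in 1:5 titrations 30-50 min; 50 uM SNP 20 min; luminescence pre-read and post-read.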

In the case of `CNS(=O)(=O)CCc1ccc2[nH]cc(C3CCN(C)CC3)c2c1`, the outcome [1] is reported as “inactive” and the Potency [2] is reported as “inactive”.

With `CCCOc1ccc(C(=O)OCCN(CC)CC)cc1N` the Potency [2] was “inactive”.

For `CCN(CC)CCn1c(=O)c(Cc2ccc(OC)cc2)nc2ccccc21`, the Potency [3] was “inactive”, the Potency [4] was “inactive” and the IC50 (viability decrease) [5] was “inactive”. The outcome [1] was “inactive” and the Potency [2] was “inactive”.

In the case of `Clc1ccccc1CN1CCc2sccc2C1`, the Potency [2] is reported as “inactive”.

With `CC(C)C[C@H](NC(=O)[C@H](CCc1ccccc1)NC(=O)CN1CCOCC1)C(=O)N[C@@H](Cc1ccccc1)C(=O)N[C@@H](CC(C)C)C(=O)[C@@]1(C)CO1` the Potency [3] was 0.0372 µM (active), the Potency [4] was 0.0372 µM (active) and the IC50 (viability decrease) [5] was 0.0023 µM (active). For the same compound, the Potency [6] was 0.0264 µM (active) and the Potency [2] was 9.2 µM (active).

With `NC1(c2ccc(-c3nc4ccn5c(=O)[nH]nc5c4cc3-c3ccccc3)cc2)CCC1` the Potency [3] was 26.4 µM (active), the Potency [4] was 23.5 µM (active) and the Potency [6] was 20.9 µM (active). The Potency [2] was 11.6 µM (active).

In the case of `COc1ccc2c(c1)c(CC(=O)OCC(=O)O)c(C)n2C(=O)c1ccc(Cl)cc1`, the Potency [2] is reported as “inactive”.

With `COc1cc2nc(N3CCCN(C)CC3)nc(NC3CCN(Cc4ccccc4)CC3)c2cc1OC` the Potency [6] was 2.35 µM (active), the Potency [2] was 9.35 µM (active) and the Potency [7] was “inactive”.

In the case of `CCCCS(=N)(=O)CCC(N)C(=O)O` (stereo unspecified), the Potency [2] is reported as “inactive” and the Potency [7] is reported as “inactive”.

For `OCc1ccc(-c2nn(Cc3ccccc3)c3ccccc23)o1`, the outcome [1] was “inactive” and the Potency [7] was “inactive”.

For `Nc1nc(N)c2nc(CNc3ccc(C(=O)NC(CCC(=O)O)C(=O)O)cc3)cnc2n1` (stereo unspecified), the Potency [2] was 0.0372 µM (active) and the Potency [7] was “inactive”.

In the case of `CC(C)OC(=O)OCOP(=O)(CO[C@H](C)Cn1cnc2c(N)ncnc21)OCOC(=O)OC(C)C`, the outcome [1] is reported as “inactive” and the Potency [2] is reported as “inactive”.

In the case of `COCCCOc1cc(C[C@@H](C[C@H](N)[C@@H](O)C[C@H](C(=O)NCC(C)(C)C(N)=O)C(C)C)C(C)C)ccc1OC`, the Potency [2] is reported as “inactive”.
